Targets with a hit are over-represented here; the source holds about 7,900 in all. About 0.6% of all pairs of compound and target were hits.
How the values were obtained:
Test in all cases: log2 fold change, soluble protein after heating vs DMSO (PISA); higher = thermal stabilisation; K562 cells, 10 uM, 30 min; active = over 0.2 and 3.5 SD of the protein, either way, in both replicates (recomputed)
[1] = compound: CC[C@@H]1C(=O)N(C)c2cnc(Nc3ccc(C(=O)NC4CCN(C)CC4)cc3OC)nc2N1C1CCCC1
Procedure, shortened: (§1)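 Quantification of soluble protein used TMTpro 16plex LC-MS/MS, with channel sums equalised. Samples were the supernatant after 21,000xg for 90 min of pooled aliquots from K562 cells (2×10^6 cells/mL) treated with 10 μM compound for 30 min, heated for 3 min over 48°C-58°C, and extracted in PBS with 0.5% NP-40 at 4°C. Values, from duplicates, describe thermal stability against control samples on a log2 fold-change scale.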

[2] = compound: CC[C@@H]1C(=O)N(C)c2cnc(Nc3ccc(C(=O)N[C@H]4CC[C@H](N5CCN(CC6CC6)CC5)CC4)cc3OC)nc2N1C(C)C [volasertib]
Procedure, shortened: as §1

[3] = compound: CC[C@H](C)N1C=C(C2=C(C=C(C=C21)C3=CN=C(C=C3)N4CCNCC4)C(=O)NCC5=C(C=C(NC5=O)C)C)C
Procedure, shortened: as §1

[4] = compound: CC[C@H](C)[C@@H](C(=O)N[C@@H]([C@@H](C)O)C(=O)N[C@@H](CC(C)C)C(=O)[C@]1(CO1)C)NC(=O)[C@H]([C@@H](C)CC)N(C)C(=O)C [epoxomicin]
Procedure, shortened: as §1

[5] = compound: CCn1c(C(=O)N(C2CC2)C2CC2)cc2c3c(ncn3C)c(Nc3cc(C)n(C)n3)nc21
Procedure, shortened: as §1

[6] = compound: CCn1cc(-c2ccnc3[nH]c(-c4cccc(CN(C)C)c4)cc23)c(-c2ccc(NC(=O)N(C)C)cc2)n1
Procedure, shortened: as §1

[7] = compound: CN(C)CC(=O)Nc1ccc2[nH]c(=O)c3ccccc3c2c1
Procedure, shortened: as §1

[8] = compound: CN(CCOC1=CC=C(C=C1)C[C@H]2C(=O)NC(=O)S2)C3=CC=CC=N3 (racemic) [rosiglitazone]
Procedure, shortened: as §1

[9] = compound: CN1C2=C(C3=C1C(=O)N(N=C3)CC4=CC(=CC=C4)N)SC(=C2)S(=O)C
Procedure, shortened: as §1

[10] = compound: CN1CCC(CNc2ccc3ncc(-c4cccc(OC(F)(F)F)c4)n3n2)CC1
Procedure, shortened: as §1

[11] = compound: CN1CCN(CCOc2cc(OC3CCOCC3)c3c(Nc4c(Cl)ccc5c4OCO5)ncnc3c2)CC1 [saracatinib]
Procedure, shortened: as §1

[12] = compound: CN1CCN(c2nc(C3=C(c4c[nH]c5ccccc45)C(=O)NC3=O)c3ccccc3n2)CC1 [sotrastaurin]
Procedure, shortened: as §1

[13] = compound: CN1CC[C@H](c2c(O)cc(O)c3c(=O)cc(-c4ccccc4Cl)oc23)[C@H](O)C1 [alvocidib]
Procedure, shortened: as §1

[14] = compound: CN1CCc2c(c3ccccc3n2Cc2ccc(C(=O)NO)cc2)C1 [Tubastatin A]
Procedure, shortened: as §1

[15] = compound: CNC(=O)C1=CC=CC=C1NC2=NC(=NC=C2Cl)NC3=C(C=C(C=C3)N4CCOCC4)OC
Procedure, shortened: as §1

[16] = compound: CNC(=O)c1ccc(Nc2ncc(C(F)(F)F)c(NCc3nccnc3N(C)S(C)(=O)=O)n2)cc1 [defactinib]
Procedure, shortened: as §1

[17] = compound: CNCc1ccc(-c2[nH]c3cc(F)cc4c3c2CCNC4=O)cc1 [rucaparib]
Procedure, shortened: as §1

[18] = compound: CNc1nc(-c2ccc3c(N)n[nH]c3c2)cc(N2C[C@@H](C(=O)NC3CCCCC3)CC[C@H]2C)n1
Procedure, shortened: as §1

[19] = compound: COC(=O)N[C@@H](C)CNc1nccc(-c2cn(C(C)C)nc2-c2cc(Cl)cc(NS(C)(=O)=O)c2F)n1 [encorafenib]
Procedure, shortened: as §1

[20] = compound: COC(=O)[C@H](CCSC)NC(=O)C1=C(C=C(C=C1)NC[C@H](CS)N)C2=CC=CC=C2
Procedure, shortened: as §1

Measured: log2 fold change

IDI1 isoform 2 (UniProt Q13907)
Sequence of UniProt Q13907 (Q13907 whole entry, looked up): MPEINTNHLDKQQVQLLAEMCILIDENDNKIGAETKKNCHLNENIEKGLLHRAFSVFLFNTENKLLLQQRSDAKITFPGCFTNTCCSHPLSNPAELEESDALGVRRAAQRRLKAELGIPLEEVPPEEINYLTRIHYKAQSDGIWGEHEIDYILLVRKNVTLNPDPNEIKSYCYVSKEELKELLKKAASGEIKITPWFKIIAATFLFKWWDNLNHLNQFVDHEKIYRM
inactive: [1] 0.055 | [2] 0.127 | [3] -0.05 | [4] -0.079 | [5] -0.008 | [6] -0.081 | [7] -0.065 | [8] -0.01 | [9] -0.004 | [10] -0.005 | [11] 0.01 | [12] 0.065 | [13] -0.017 | [14] -0.174 | [15] -0.002 | [16] -0.006 | [17] -0.124 | [18] 0.002 | [19] -0.001 | [20] 0.044

GEMIN6 (UniProt Q8WXD5)
Sequence of UniProt Q8WXD5 (Q8WXD5 whole entry, looked up): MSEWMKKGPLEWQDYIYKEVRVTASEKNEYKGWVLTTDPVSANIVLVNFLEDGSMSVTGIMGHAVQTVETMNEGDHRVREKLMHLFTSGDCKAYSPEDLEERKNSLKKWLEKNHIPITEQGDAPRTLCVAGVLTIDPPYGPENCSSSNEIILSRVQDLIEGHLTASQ
inactive: [1] 0.109 | [2] 0.148 | [3] -0.052 | [4] 0.093 | [5] -0.017 | [6] -0.019 | [7] -0.039 | [8] 0.071 | [9] -0.087 | [10] -0.048 | [11] 0.063 | [12] 0.002 | [13] -0.028 | [14] 0.072 | [15] 0.013 | [16] -0.061 | [17] 0.069 | [18] -0.028 | [19] -0.04 | [20] -0.112

HOOK3 (UniProt Q86VS8)
active: [2] -0.395 | [10] -0.358
inactive: [1] -0.151 | [3] 0.034 | [4] 0.004 | [5] 0.006 | [6] -0.017 | [7] 0.005 | [8] 0.09 | [9] 0.031 | [11] -0.016 | [12] -0.166 | [13] 0.003 | [14] -0.019 | [15] 0.013 | [16] -0.005 | [17] -0.063 | [18] -0.008 | [19] 0.022 | [20] -0.007

FBXO7 (UniProt Q9Y3I1)
active: [6] -0.295
inactive: [1] 0.079 | [2] -0.198 | [3] 0.044 | [4] -0.012 | [5] -0.066 | [7] 0.029 | [8] 0.008 | [9] -0.022 | [10] 0.003 | [11] -0.003 | [12] 0.052 | [13] -0.069 | [14] 0.019 | [15] 0.012 | [16] -0.025 | [17] 0.068 | [18] 0.028 | [19] -0.009 | [20] -0.029

HDHD2 (UniProt Q9H0R4)
Sequence of UniProt Q9H0R4 (Q9H0R4 whole entry, looked up): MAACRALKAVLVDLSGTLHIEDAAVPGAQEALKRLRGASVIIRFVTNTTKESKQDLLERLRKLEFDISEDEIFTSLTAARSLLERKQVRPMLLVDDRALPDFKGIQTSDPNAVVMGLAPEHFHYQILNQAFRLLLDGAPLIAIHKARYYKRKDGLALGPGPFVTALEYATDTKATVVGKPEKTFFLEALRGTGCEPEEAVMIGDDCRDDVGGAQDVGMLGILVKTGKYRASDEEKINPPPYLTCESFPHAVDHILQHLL
inactive: [1] 0.011 | [2] 0.049 | [3] -0.007 | [4] 0.073 | [5] -0.012 | [6] -0.063 | [7] 0.053 | [8] 0.017 | [9] -0.058 | [10] -0.096 | [11] -0.004 | [12] -0.077 | [13] -0.028 | [14] -0.016 | [15] -0.017 | [16] 0 | [17] -0.049 | [18] -0.048 | [19] 0.016 | [20] -0.018

GSK3A (UniProt P49840)
Sequence of UniProt P49840 (P49840 whole entry, looked up): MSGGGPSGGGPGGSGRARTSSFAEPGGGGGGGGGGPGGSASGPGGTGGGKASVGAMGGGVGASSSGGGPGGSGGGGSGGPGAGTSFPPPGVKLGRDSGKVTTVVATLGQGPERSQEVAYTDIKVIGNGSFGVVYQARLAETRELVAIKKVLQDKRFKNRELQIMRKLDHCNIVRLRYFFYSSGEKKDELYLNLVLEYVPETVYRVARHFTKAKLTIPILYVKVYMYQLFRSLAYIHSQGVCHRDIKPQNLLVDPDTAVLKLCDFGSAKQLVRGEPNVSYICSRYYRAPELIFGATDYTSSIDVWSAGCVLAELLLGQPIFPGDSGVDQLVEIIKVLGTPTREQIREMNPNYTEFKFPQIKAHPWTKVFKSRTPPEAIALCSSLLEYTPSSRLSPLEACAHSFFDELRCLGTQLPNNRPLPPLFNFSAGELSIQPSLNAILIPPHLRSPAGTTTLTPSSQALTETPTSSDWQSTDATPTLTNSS
inactive: [1] -0.067 | [2] 0.002 | [3] 0.002 | [4] 0 | [5] 0.025 | [6] -0.101 | [7] -0.008 | [8] 0.017 | [9] -0.066 | [10] 0.033 | [11] -0.007 | [13] 0.257 | [14] -0.007 | [15] -0.009 | [16] 0.18 | [17] 0.22 | [18] -0.041 | [19] 0.005 | [20] -0.051
active: [12] 0.337

HDAC1 (UniProt Q13547)
Sequence of UniProt Q13547 (Q13547 whole entry, looked up): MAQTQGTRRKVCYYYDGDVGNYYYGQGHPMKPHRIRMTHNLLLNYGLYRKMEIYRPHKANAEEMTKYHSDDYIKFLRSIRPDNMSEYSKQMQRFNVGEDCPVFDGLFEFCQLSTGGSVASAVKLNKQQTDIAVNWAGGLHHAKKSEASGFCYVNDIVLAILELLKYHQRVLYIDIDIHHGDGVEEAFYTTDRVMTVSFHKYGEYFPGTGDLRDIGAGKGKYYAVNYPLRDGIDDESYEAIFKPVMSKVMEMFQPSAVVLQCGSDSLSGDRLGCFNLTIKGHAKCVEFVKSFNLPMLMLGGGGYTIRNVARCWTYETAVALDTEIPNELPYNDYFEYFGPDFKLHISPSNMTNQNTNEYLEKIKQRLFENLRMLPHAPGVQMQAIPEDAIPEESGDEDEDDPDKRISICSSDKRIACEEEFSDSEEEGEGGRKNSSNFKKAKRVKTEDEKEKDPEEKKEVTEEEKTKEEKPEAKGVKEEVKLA
active: [14] 1.52
inactive: [1] -0.025 | [2] -0.216 | [3] 0.037 | [4] -0.006 | [5] -0.015 | [6] 0.019 | [7] 0.011 | [8] -0.027 | [9] 0.001 | [10] -0.043 | [11] -0.004 | [12] -0.026 | [13] -0.137 | [15] -0.163 | [16] -0.15 | [17] 0.023 | [18] 0.04 | [19] -0.046 | [20] -0.062

HRAS (UniProt P01112)
Sequence of UniProt P01112 (P01112 whole entry, looked up): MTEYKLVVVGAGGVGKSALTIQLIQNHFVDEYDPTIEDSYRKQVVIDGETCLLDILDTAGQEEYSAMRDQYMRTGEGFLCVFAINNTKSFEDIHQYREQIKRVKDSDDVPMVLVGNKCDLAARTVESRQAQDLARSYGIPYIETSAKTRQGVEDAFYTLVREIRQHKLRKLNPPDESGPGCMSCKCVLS
inactive: [1] -0.014 | [2] 0.057 | [3] -0.028 | [4] 0.104 | [5] 0.007 | [6] -0.082 | [7] -0.125 | [8] -0.159 | [9] -0.033 | [10] 0.048 | [11] 0.002 | [12] 0.091 | [13] -0.075 | [14] 0.014 | [15] -0.015 | [16] -0.012 | [17] 0.072 | [18] 0.077 | [19] -0.042 | [20] 0.062

HNRNPUL1 (UniProt Q9BUJ2)
inactive: [1] 0.051 | [2] -0.069 | [3] 0.014 | [4] 0.019 | [5] -0.029 | [6] 0.004 | [7] 0.013 | [8] -0.001 | [9] 0.099 | [10] 0.031 | [11] -0.016 | [12] 0.039 | [13] 0.082 | [14] 0 | [15] 0.008 | [16] 0.018 | [17] 0.075 | [18] 0.034 | [19] 0.063 | [20] -0.011

IFNGR1 (UniProt P15260)
Sequence of UniProt P15260 (P15260 whole entry, looked up): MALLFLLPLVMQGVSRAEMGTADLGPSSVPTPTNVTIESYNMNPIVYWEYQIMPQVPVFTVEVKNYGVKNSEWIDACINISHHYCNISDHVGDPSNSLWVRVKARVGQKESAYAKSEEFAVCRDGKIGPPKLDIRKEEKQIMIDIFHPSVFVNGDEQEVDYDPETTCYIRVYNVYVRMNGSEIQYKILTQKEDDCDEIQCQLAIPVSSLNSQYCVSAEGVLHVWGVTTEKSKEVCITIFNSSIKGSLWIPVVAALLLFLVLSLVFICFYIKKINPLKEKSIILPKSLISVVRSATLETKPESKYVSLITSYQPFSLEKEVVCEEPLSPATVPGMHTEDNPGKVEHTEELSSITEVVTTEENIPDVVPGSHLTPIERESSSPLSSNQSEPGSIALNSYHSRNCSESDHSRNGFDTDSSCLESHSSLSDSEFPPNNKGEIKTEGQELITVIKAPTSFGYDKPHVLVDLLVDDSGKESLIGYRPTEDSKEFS
inactive: [1] 0.065 | [2] 0.15 | [3] -0.382 | [4] 0.021 | [5] -0.108 | [6] 0.1 | [7] -0.087 | [8] -0.02 | [9] 0.032 | [10] 0.127 | [11] 0.05 | [12] -0.038 | [13] 0.253 | [14] 0.11 | [15] -0.215 | [16] 0.051 | [17] 0.056 | [18] -0.009 | [19] -0.026 | [20] 0.088

GPX4 (UniProt P36969)
Sequence of UniProt P36969 (P36969 whole entry, looked up): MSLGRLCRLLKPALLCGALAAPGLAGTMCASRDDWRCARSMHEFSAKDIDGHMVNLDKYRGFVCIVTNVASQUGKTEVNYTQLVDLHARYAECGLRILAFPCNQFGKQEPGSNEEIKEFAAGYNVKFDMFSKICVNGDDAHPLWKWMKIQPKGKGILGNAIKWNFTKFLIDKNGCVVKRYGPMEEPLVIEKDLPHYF
inactive: [1] 0.019 | [2] 0.016 | [3] 0.012 | [4] 0.021 | [5] 0.001 | [6] -0.025 | [7] 0.009 | [8] -0.012 | [9] -0.061 | [10] 0.067 | [11] 0.043 | [12] 0.004 | [13] -0.035 | [15] -0.02 | [16] -0.009 | [17] 0.002 | [18] -0.037 | [19] -0.009 | [20] -0.013
active: [14] -0.371

GSR (UniProt P00390)
Sequence of UniProt P00390 (P00390 whole entry, looked up): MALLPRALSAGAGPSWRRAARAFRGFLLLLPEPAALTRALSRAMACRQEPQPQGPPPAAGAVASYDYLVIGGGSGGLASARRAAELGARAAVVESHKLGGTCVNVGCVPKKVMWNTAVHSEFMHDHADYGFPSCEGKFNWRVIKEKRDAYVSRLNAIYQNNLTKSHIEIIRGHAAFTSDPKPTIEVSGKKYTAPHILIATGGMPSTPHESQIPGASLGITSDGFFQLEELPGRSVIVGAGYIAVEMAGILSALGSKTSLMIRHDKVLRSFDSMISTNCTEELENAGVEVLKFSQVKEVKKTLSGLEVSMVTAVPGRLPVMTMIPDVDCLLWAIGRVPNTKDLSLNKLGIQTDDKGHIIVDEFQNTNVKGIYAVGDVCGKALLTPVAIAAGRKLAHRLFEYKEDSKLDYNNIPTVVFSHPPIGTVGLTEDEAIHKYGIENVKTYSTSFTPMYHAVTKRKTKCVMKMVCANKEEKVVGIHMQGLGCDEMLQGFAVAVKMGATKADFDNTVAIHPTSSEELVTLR
inactive: [1] 0.04 | [2] 0.034 | [3] -0.038 | [4] 0.001 | [5] -0.023 | [6] -0.008 | [7] -0.018 | [8] 0.024 | [9] -0.071 | [10] -0.02 | [11] -0.021 | [12] 0.048 | [13] 0 | [14] 0.008 | [15] -0.006 | [16] -0.016 | [17] -0.025 | [18] -0.021 | [19] -0.02 | [20] 0.002

GPKOW (UniProt Q92917)
Sequence of UniProt Q92917 (Q92917 whole entry, looked up): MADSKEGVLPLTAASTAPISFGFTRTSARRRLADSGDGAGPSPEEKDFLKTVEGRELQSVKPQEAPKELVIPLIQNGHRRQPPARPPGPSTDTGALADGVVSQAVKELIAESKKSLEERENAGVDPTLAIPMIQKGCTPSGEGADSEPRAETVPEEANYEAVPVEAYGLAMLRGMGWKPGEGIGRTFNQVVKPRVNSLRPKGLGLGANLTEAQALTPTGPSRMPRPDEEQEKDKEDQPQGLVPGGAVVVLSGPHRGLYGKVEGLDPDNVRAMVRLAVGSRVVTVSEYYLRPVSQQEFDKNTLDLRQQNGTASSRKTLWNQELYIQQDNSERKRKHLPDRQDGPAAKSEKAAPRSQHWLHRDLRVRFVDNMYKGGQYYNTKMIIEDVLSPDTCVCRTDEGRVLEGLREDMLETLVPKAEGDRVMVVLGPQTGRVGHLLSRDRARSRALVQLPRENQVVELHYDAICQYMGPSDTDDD
inactive: [1] -0.056 | [2] -0.217 | [3] 0.101 | [4] -0.021 | [5] -0.063 | [6] -0.049 | [7] 0.039 | [8] 0.045 | [9] 0.022 | [10] -0.248 | [11] -0.03 | [12] -0.031 | [13] -0.188 | [14] 0.033 | [15] -0.107 | [16] -0.178 | [17] -0.036 | [18] 0.069 | [19] 0.034 | [20] -0.032

GATA1 (UniProt P15976)
Sequence of UniProt P15976 (P15976 whole entry, looked up): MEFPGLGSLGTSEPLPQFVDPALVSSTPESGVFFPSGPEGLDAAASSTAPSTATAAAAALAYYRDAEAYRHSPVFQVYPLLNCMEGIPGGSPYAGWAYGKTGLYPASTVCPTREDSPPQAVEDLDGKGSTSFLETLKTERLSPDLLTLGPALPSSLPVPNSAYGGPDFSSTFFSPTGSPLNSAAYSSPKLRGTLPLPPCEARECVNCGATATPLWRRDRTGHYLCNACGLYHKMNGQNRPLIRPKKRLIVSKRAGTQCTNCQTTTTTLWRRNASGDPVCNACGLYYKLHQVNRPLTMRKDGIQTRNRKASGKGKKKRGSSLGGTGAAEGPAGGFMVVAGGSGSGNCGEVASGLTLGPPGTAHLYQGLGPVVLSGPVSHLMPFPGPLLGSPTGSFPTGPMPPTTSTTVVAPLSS
inactive: [1] 0.134 | [2] 0.076 | [3] -0.036 | [4] 0.152 | [5] -0.026 | [6] 0.04 | [7] -0.084 | [8] -0.021 | [9] 0.046 | [10] 0.119 | [11] 0.097 | [12] -0.042 | [13] 0.128 | [14] -0.049 | [15] 0.104 | [16] 0.088 | [17] 0.086 | [18] -0.014 | [19] 0.054 | [20] 0

GYS1 (UniProt P13807)
Sequence of UniProt P13807 (P13807 whole entry, looked up): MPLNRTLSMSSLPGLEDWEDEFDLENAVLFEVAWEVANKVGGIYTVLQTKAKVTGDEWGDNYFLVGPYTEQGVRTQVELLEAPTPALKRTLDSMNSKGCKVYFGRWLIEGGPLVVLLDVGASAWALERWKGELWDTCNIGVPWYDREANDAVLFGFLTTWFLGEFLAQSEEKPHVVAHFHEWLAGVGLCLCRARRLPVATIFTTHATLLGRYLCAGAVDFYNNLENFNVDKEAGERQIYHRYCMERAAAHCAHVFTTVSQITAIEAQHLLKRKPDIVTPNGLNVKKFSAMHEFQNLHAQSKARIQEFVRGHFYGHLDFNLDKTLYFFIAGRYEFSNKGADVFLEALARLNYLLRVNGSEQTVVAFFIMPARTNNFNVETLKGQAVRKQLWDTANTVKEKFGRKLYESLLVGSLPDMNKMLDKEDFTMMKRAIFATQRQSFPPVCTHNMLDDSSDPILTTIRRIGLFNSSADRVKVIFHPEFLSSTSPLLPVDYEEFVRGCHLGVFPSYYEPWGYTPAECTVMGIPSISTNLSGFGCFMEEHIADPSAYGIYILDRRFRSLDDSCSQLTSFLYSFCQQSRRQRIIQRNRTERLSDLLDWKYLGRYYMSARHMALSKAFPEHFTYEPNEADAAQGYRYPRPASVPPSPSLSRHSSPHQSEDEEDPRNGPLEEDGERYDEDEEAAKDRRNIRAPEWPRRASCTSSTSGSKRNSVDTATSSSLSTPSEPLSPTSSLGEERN
inactive: [1] 0.229 | [2] 0.224 | [3] 0.059 | [4] -0.034 | [5] 0.069 | [6] 0.139 | [7] 0.029 | [8] -0.1 | [9] 0.364 | [10] 0.123 | [11] -0.255 | [12] -0.286 | [13] 0.1 | [14] 0.035 | [15] 0.107 | [16] 0.057 | [17] 0.077 | [18] 0.193 | [19] 0.176 | [20] -0.047

Reference: the supplement of paper PMC10849652
